# From PubChem BioAssay
# The source made the active and inactive calls. Unless noted, the rule behind the calls is not given here.
# How the values were obtained:
# [1] = test system: Wnt5a (protein binding on small-molecule microarray); assay: small molecules binding Wnt5a protein – biophysical, small-molecule microarray, 635/667 nm fluorescence, primary screen (AID 1142); details: 635 nm fluorescence, higher = more signal;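 note: fluorescence read at 667 nm with signal to noise per printed feature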
# [2] = ATP-based viability of Huh7 replicon cells – cell-based, CellTiter-Glo luminescence, basal, 48 h, cytotoxicity control for HCV replication inhibitor project, primary screen (AID 1143); details: higher = more signal, called active from +8 up or from −8 down;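 note: Huh7 hepatoma cells carrying a hepatitis C replication reporter with no stimulus; test concentration not given here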
# [3] = Pseudomonas biofilm growth suppression – PAO1 strain, BacTiter-Glo luminescence, LB-PBS, primary screen (AID 1144); details: P. aeruginosa PAO1 biofilm, 12 h, higher = more signal
# [4] = basal CRE-LacZ reporter activity in PC12 – cell-based, unstimulated, primary screen (AID 1145); details: no forskolin, luminescence, 4.5 h, higher = more signal, called active from +8 up or from −8 down
# [5] = forskolin-driven CRE-LacZ activity in PC12 – cell-based, CRE-LacZ reporter, forskolin-stimulated, primary screen (AID 1146); details: luminescence, 4.5 h, higher = more signal, called active from +8 up or from −8 down;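 note: PC12 cells with 6xCRE LacZ reporter stimulated by forskolin 10 µM; beta-galactosidase reporter signal reflecting CREB driven transcription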
# [6] = molecular target: Streptavidin (Streptomyces avidinii) (UniProt P22629); assay: compounds binding control protein streptavidin – biophysical, small-molecule microarray, 635/667 nm fluorescence, artefact control for SMM compound annotation, primary screen (AID 1147); details: higher = more signal;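 note: signal reflects streptavidin binding to arrayed compounds as a control protein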
# [7] = probe aInhba binding on compound microarray – biochemical, small-molecule microarray, 635/667 nm fluorescence, primary screen (AID 1148); details: higher = more signal;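 note: score merges 667nm spot fluorescence with signal-to-noise for antibody binding to printed compounds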
# [8] = molecular target: Torsin-1A (Homo sapiens) (UniProt O14656); assay: TOR1A wild-type binding on microarray – cell lysate, small-molecule microarray, lysate, 635/667 nm, primary screen (AID 1149); details: COS7 hTOR1A-WT lysate, 635 nm fluorescence, higher = more signal
# [9] = molecular target: Torsin-1A (Homo sapiens) (UniProt O14656); assay: torsin A mutant lysate binding on microarrays – cell lysate, small-molecule microarray, COS7 lysate, 635/667 nm fluorescence, primary screen (AID 1150); details: COS7 hTOR1A mutant lysate, 635 nm fluorescence, higher = more signal;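 note: score pools 667 nm emission and signal to noise measuring lysate protein binding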
# [10] = test system: Sonic hedgehog protein (Shh); assay: Sonic hedgehog microarray binding compounds – biochemical, small-molecule microarray, 635/667 nm fluorescence, primary screen (AID 1151); details: 635 nm fluorescence, higher = more signal;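 note: Shh protein binding to compounds spotted on small-molecule microarray slides; score combines spot fluorescence intensity with signal-to-noise across triplicate slides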
# [11] = optical density shifts of acrAB sulA E. coli – strain DRC41, OD650, 48 h, E. coli filamentation inducer project, primary screen (AID 1152); details: higher = more signal, called active from +8 up or from −8 down;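 note: E. coli MC1000 strain DRC41 lacking acrAB efflux pump and sulA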
# [12] = probe aLefty1 binding on compound microarray – biochemical, small-molecule microarray, 635/667 nm fluorescence, primary screen (AID 1153); details: higher = more signal;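 note: score merges spot fluorescence with signal-to-noise ratio from the scanned slide images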
# [13] = plasmodial surface anion channel blockers, osmotic lysis – cell-based, P. falciparum Indochina, OD700, 1 h, primary screen (AID 1154); details: P. falciparum Indochina infected RBC osmotic lysis, higher = more signal, called active from +8 up or from −8 down
# [14] = plasmodial surface anion channel blockers, osmotic lysis – cell-based, P. falciparum Indochina, OD700, 2 h, primary screen (AID 1155);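 note: lysis reports solute entry through the parasite surface anion channel PSAC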; details: P. falciparum Indochina infected erythrocytes, higher = more signal, called active from +8 up or from −8 down
# [15] = changes in parasitized red cell lysis, either direction – P. falciparum Indochina, OD700, 3 h, PSAC antagonist project, primary screen (AID 1156); details: P. falciparum-infected erythrocytes, osmotic lysis, higher = more signal, called active from +8 up or from −8 down
# [16] = plasmodial surface anion channel blockers, osmotic lysis – cell-based, P. falciparum Indochina, OD700, 18 h, primary screen (AID 1157); details: P. falciparum Indochina infected erythrocytes, osmotic lysis OD700, 18 h; higher = more signal, called active from +8 up or from −8 down
# [17] = S6 kinase pathway phospho-S6 level changes – cell-based, A549, cytoblot, luminescence, serum-stimulated, primary screen (AID 1158); details: 5 h, higher = more signal;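 note: serum-stimulated A549 lung adenocarcinoma cells; signal is phosphorylated S6 detected by cytoblot immunostaining with HRP secondary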
# [18] = molecular target: NADPH oxidase 2 (Homo sapiens) (UniProt P04839); assay: compounds shifting NOX2 Amplex Red fluorescence – cell-based, HEK293-NOX2, PMA-stimulated, NOX inhibitor project, primary screen (AID 1159); details: 45 min, higher = more signal, called active from +8 up or from −8 down; note: test concentration not given here
# [19] = molecular target: NADPH oxidase 4 (Homo sapiens) (UniProt Q9NPH5); assay: compounds shifting NOX4 Amplex Red fluorescence – cell-based, HEK293-NOX4, tetracycline-induced, NOX inhibitor project, primary screen (AID 1160); details: HEK293-NOX4, Amplex Red H2O2 fluorescence, 45 min; higher = more signal, called active from +8 up or from −8 down
# [20] = molecular target: NADPH oxidase 5 (Homo sapiens) (UniProt Q96PH1); assay: compounds shifting NOX5 Amplex Red fluorescence – cell-based, HEK293-NOX5, NOX inhibitor project, primary screen (AID 1161); details: HEK293-NOX5, ionomycin, 45 min, higher = more signal
# NADPH oxidase 5 (Homo sapiens), sequence (Q96PH1 whole entry, looked up): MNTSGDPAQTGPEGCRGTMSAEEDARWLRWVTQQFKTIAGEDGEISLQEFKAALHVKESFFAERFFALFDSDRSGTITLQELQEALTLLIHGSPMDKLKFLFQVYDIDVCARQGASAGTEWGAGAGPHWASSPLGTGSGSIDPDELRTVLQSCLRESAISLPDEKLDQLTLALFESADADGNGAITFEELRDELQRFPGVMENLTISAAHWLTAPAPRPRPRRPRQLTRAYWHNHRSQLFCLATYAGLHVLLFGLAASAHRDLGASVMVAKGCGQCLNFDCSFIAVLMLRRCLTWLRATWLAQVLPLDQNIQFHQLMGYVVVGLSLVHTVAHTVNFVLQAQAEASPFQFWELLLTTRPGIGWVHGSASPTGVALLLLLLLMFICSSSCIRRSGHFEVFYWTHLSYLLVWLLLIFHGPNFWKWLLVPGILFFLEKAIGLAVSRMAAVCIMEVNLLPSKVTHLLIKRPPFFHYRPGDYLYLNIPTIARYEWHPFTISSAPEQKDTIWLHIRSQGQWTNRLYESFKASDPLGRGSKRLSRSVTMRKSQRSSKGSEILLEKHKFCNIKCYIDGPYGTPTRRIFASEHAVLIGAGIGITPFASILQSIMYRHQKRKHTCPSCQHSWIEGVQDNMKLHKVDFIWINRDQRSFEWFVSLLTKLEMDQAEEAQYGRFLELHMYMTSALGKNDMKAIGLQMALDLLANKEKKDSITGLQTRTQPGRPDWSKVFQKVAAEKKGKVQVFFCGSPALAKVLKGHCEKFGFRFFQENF
# Torsin-1A (Homo sapiens), sequence (O14656 whole entry, looked up): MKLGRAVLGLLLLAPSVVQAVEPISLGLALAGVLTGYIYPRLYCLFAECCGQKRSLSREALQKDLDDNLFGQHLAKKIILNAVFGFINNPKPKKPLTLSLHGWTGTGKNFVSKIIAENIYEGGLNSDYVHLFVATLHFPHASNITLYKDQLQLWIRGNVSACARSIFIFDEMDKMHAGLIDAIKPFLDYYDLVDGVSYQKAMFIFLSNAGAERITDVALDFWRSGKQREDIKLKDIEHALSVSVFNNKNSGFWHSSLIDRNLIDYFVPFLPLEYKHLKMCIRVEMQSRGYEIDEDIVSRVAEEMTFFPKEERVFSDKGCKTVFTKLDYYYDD
# NADPH oxidase 2 (Homo sapiens), sequence (P04839 whole entry, looked up): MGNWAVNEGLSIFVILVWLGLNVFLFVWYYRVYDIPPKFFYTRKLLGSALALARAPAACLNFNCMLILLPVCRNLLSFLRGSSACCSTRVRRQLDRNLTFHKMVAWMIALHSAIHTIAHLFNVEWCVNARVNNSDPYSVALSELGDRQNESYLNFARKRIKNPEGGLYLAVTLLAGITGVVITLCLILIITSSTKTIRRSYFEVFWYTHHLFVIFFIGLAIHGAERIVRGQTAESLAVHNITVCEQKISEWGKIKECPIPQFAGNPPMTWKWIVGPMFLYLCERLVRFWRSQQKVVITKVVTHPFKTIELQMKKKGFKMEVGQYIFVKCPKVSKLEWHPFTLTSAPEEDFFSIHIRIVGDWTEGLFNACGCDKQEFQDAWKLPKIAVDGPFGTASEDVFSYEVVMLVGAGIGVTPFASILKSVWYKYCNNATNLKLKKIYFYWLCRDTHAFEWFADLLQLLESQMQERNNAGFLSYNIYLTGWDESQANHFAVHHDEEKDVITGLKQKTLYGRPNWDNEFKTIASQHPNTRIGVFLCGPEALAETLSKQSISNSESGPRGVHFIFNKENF
# Streptavidin (Streptomyces avidinii), sequence (P22629 whole entry, looked up): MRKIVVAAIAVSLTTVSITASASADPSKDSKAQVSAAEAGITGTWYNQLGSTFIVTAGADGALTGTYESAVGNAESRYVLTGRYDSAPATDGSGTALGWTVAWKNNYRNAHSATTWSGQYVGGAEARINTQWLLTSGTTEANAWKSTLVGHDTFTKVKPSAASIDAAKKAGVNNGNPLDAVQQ
# NADPH oxidase 4 (Homo sapiens), sequence (Q9NPH5 whole entry, looked up): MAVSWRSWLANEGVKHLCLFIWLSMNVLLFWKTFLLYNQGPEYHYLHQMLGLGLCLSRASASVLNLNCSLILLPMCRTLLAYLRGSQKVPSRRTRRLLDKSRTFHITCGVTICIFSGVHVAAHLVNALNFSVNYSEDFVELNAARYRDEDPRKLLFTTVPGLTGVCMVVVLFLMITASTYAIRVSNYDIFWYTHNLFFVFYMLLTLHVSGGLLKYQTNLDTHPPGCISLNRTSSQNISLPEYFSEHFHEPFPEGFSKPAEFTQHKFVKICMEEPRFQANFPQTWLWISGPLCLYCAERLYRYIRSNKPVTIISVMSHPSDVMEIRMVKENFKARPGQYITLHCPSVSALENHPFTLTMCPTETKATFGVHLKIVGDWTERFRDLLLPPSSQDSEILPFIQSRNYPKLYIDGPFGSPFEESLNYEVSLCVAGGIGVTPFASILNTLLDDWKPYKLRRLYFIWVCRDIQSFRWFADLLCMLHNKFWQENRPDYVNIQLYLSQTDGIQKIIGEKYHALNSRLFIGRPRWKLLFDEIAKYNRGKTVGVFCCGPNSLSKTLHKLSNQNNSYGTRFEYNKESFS
SMILES,composite z-score [1],z-score [2],z-score [3],z-score [4],z-score [5],composite z-score [6],composite z-score [7],composite z-score [8],composite z-score [9],composite z-score [10],z-score [11],composite z-score [12],z-score [13],z-score [14],z-score [15],z-score [16],z-score [17],z-score [18],z-score [19],z-score [20]
Cc1cc2c(nc1C)CCCN2CC(C)ON=C1[C@H]2CCn3c(=O)n(-c4ccccc4)c(=O)n3[C@H]2[C@H](O)[C@@H]2O[C@H]12 (stereo not given in full),0.337,0.357 (inactive),-0.258 (inactive),0.415 (inactive),0.533 (inactive),0.196,0.0301,-0.0339,0.246,1.03,-1.46 (inactive),0.0037,1.21 (inactive),0.283 (inactive),1.27 (inactive),0.513 (inactive),-0.415,-0.435 (inactive),-0.00359 (inactive),-0.832
O=C1CCCC2OC12C(O)CCc1ccccc1 (stereo not given),0.154,0.564 (inactive),0.357 (inactive),1.18 (inactive),0.0396 (inactive),0.035,-0.214,0.0994,-0.0582,0.174,0.508 (inactive),-0.541,-0.272 (inactive),-0.521 (inactive),-0.0749 (inactive),-0.169 (inactive),0.172,0.504 (inactive),-0.142 (inactive),0.0429
O=C1c2ccccc2[C@@]2(Cc3ccccc3N(C3CC3)C2=O)[C@H](c2ccc(CO)cc2)N1Cc1ccccc1C(F)(F)F,-0.145,-4.35 (inactive),-0.459 (inactive),-0.258 (inactive),-0.0879 (inactive),-1.07,0.21,-1.02,-0.77,-0.537,-0.262 (inactive),0.566,0.949 (inactive),-0.28 (inactive),-0.31 (inactive),-1.41 (inactive),1.01,0.136 (inactive),-1.4 (inactive),-0.129
CC(=O)OC[C@H]1O[C@H](CCON=C(C)CCC(=O)OC[C@H]2O[C@H](C#Cc3ccccc3)C=C[C@@H]2Oc2ccc(C)cc2)C=C[C@@H]1OC(C)=O,0.0159,-0.474 (inactive),0.037 (inactive),0.894 (inactive),0.452 (inactive),0.238,-0.231,0.595,0.139,0.688,0.604 (inactive),0.28,8.85 (active),1.43 (inactive),1.02 (inactive),0.931 (inactive),-0.987,-0.772 (inactive),0.384 (inactive),-1.64
CCOC(=O)NN=C1C[C@@H](O)[C@@H](O)[C@@H]2[C@@H]3C(=O)N(C4CCCCC4)C(=O)[C@@H]3CC[C@H]12,-0.064,-0.779 (inactive),0.786 (inactive),0.341 (inactive),0.174 (inactive),-0.0615,-0.111,0.218,0.568,0.369,-1.02 (inactive),-0.288,3.79 (inactive),0.323 (inactive),0.822 (inactive),0.574 (inactive),-0.0238,2.18 (inactive),-1.17 (inactive),-1.46
CCOC(=O)CCN1C(=O)[C@H]2[C@H]3[C@H](O)[C@H](O)CC(=NOCc4ccccc4)[C@@H]3CC[C@H]2C1=O,-0.0682,-1.25 (inactive),0.324 (inactive),-0.294 (inactive),0.0433 (inactive),0.115,-0.186,0.434,0.496,0.612,-0.505 (inactive),-0.094,1.61 (inactive),0.885 (inactive),-0.059 (inactive),0.429 (inactive),-0.32,-0.104 (inactive),0.593 (inactive),1.14
CC(C)OC(=O)C=C1C[C@@H](c2ccc(C#N)cc2)O[C@@H](c2ccc(C#N)cc2)O1,0.923,-2.6 (inactive),0.618 (inactive),2.74 (inactive),0.421 (inactive),0.77,0.165,1.99,2.06,0.292,0.197 (inactive),0.474,8.57 (active),0.848 (inactive),0.78 (inactive),0.439 (inactive),-0.342,-0.669 (inactive),-1.02 (inactive),-0.607
COC(=O)[C@H]1COC(c2ccc(OCCCO)cc2)=N1,-0.0323,-0.597 (inactive),-0.767 (inactive),0.0686 (inactive),0.697 (inactive),-0.998,-0.204,0.337,1.4,-0.196,-0.13 (inactive),0.245,22.4 (active),5.33 (inactive),0.0031 (inactive),0.642 (inactive),-0.0797,-0.257 (inactive),0.172 (inactive),-0.663
